# Inconclusive results are not listed. Active and inactive are the calls of the source.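 The calls were made as follows, unless noted: active = Her2 level under about 52% in both replicate screens, with viability over 70% of control (limit read from the data); inconclusive = Her2 under the limit in one screen only, or viability under 70%; inactive = Her2 level above the set limit.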
# Experiments:
# [1] = reducers of endogenous Her2 protein level, primary screen, SKBR3 breast tumor cells, AlphaScreen, ATP viability (AID 461); settings: 18-24 h, measured here: SKBR3 viability, ATP luminescence, at 10 µM;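 as to Her2 level: lower value means less Her2 protein in the cells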;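 as to viability: percent of carrier control wells set as 100% viability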
# [2] = target: Receptor tyrosine-protein kinase erbB-2 (Homo sapiens) (UniProt P04626); test: as above; settings: 18-24 h, at 10 µM, stronger effect = lower value
# [3] = SK-BR-3 cell growth inhibitors, pilot screen, 24 h, human (AID 572;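 active = viability at or below 10% of carrier control in both of two separate runs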;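 also: compound exposure lasted between 18 and 24 h rather than exactly 24 h; 100% = carrier-treated control wells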); settings: SK-BR-3 viability, CellTiter-Glo luminescence, at 10 µM, stronger effect = lower value
# [4] = HUVEC growth inhibition – cell-based, human, primary screen (AID 575;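 active = viability at or below 30% in both replicate assays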;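 also: 100% = median of untreated cell wells with 0.1% DMSO on each plate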); settings: HUVEC proliferation, CellTiter-Glo luminescence, 72 h; at 10 µM; stronger effect = lower value
# [5] = growth inhibitors of H69AR lung tumor, primary screen, human, duplicate replicates (AID 580;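 active = viability at or under a set limit in both replicates, limit being median viability minus 3 SD, cut at about 48% in these data, passing the limit was not always enough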;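 also: 100% = mean luminescence of untreated wells and 0% = no signal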); settings: H69AR lung tumor cells viability, ATP luminescence, 72 h; at 10 µM; stronger effect = lower value
# [6] = reversal of MRP1-mediated doxorubicin resistance, pilot screen, H69AR cells, doxorubicin co-treatment (AID 601;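 active = viability loss from added drug above about 55%, and viability with drug at most 40%, in both replicates, limit read from the data, passing the limit was not always enough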); settings: CellTiter-Glo, 72 h, at 10 µM; for differential viability (reversal): stronger effect = higher value
# [7] = 384-well plate pilot, post-Golgi transport modulator project, inhibition of yeast transport mutant growth (AID 636; in the data active = inhibition above about 31%); settings: absorbance 615 nm, about 18 h, stronger effect = higher value
# [8] = growth suppression of yeast trafficking mutant, preliminary HTS, modulators of trafficking downstream of Golgi apparatus project, 1536-format plate, OD 615 nm (AID 637; in the data active = inhibition above about 30%); settings: yeast transport mutant growth, absorbance 615 nm, 18 h; stronger effect = higher value
# [9] = OD615 S. cerevisiae growth inhibition, permissive medium, pilot counter-assay, permissive growth control for S. cerevisiae lifespan shortening project (AID 705;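 active = growth inhibition above 25% in both replicates, a cutoff set 3 SD above the mean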); settings: OD615, 24 h, at 10 µM, stronger effect = higher value
# [10] = Restrictive medium S. cerevisiae growth inhibition, OD615, pilot screen of yeast lifespan reduction project, restrictive growth control (AID 706;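 active = growth inhibition above a set limit, 3 SD over mean compound inhibition, in both replicates, cut at about 43% in these data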;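 also: modified DeaD lifespan yeast strain shifted to restrictive glucose medium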); settings: OD615, 48 h, at 10 µM, stronger effect = higher value
# [11] = viability gain of MRP-1-high H69AR cells under doxorubicin, pilot screen, MRP-1 activator project, CellTiter-Glo, duplicate (AID 807;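 active = viability increase at or above a cutoff of the median across tested compounds plus 3 SD, cut at about 8.5% in these data, passing the limit was not always enough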;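 also: compound pretreatment 18-22 h then 72 h combined with doxorubicin; 0% = doxorubicin alone and 100% = vehicle without doxorubicin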); settings: H69AR viability with doxorubicin, CellTiter-Glo luminescence; at 10 µM; stronger effect = higher value
# [12] = growth suppression of beta-catenin knockout HCT116, pilot screen, human colon tumor cells (AID 823;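 active = cell viability at or below a set limit in both duplicate runs, the limit being the all-compound median minus 4 SD, cut at about 23% in these data, passing the limit was not always enough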;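 also: 0% = wells killed by 20 µM Hyamine and 100% = untreated DMSO cell wells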); settings: CellTiter-Glo, 60 h, at 10 µM, stronger effect = lower value
# [13] = growth suppression of PTEN-deleted HCT116, pilot screen, cell-based, HCT116 clonal line, CellTiter-Glo (AID 824;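 active = viability at or below 27.92% in each of two runs, the all-compound median minus 4 SD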;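 also: 0% = 20 µM Hyamine control and 100% = vehicle cell control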); settings: 60 h, at 10 µM, stronger effect = lower value
# [14] = inhibitors of the yeast RAM network, pilot screen, dse1pr::URA3 reporter, 5-FOA selection (AID 869;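 active = inhibition over a set limit, the all-compound mean plus 3 SD, in both replicate runs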;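 also: 0% = DMSO wells with no growth and 100% = 10 µM 1-NA-PP1 with full growth; RAM network block rescues cells from 5-FOA so hits raise OD615 growth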); settings: S. cerevisiae dse1pr::URA3 5-FOA growth, OD615, 2 d; at 10 µM; stronger effect = higher value; strain carries analog-sensitive mutant Cbk1 kinase
# [15] = RAM signaling pathway blockade in yeast – S. cerevisiae, Pdr1DBD-CYC8 efflux-inhibited sensitized strain, primary screen (AID 1298;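 active = RAM network inhibition above 8.4% in each of two replicates, 3 SD over the compound average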;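 also: 0% = DMSO untreated cells without growth and 100% = 10 µM 1-NA-PP1 full growth; higher means more yeast growth rescued from 5-FOA killing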); settings: S. cerevisiae cbk1-as DSE1-URA3 strain, 5-FOA growth OD615, 2 d; at 50 µM; stronger effect = higher value
# [16] = H69AR cells + 2 uM doxorubicin, measured here: viability with 2 uM doxorubicin, stronger effect = lower value
# [17] = H69AR cells, compound alone cytotoxicity
# Sequence of Receptor tyrosine-protein kinase erbB-2 (Homo sapiens) (P04626 whole entry, looked up): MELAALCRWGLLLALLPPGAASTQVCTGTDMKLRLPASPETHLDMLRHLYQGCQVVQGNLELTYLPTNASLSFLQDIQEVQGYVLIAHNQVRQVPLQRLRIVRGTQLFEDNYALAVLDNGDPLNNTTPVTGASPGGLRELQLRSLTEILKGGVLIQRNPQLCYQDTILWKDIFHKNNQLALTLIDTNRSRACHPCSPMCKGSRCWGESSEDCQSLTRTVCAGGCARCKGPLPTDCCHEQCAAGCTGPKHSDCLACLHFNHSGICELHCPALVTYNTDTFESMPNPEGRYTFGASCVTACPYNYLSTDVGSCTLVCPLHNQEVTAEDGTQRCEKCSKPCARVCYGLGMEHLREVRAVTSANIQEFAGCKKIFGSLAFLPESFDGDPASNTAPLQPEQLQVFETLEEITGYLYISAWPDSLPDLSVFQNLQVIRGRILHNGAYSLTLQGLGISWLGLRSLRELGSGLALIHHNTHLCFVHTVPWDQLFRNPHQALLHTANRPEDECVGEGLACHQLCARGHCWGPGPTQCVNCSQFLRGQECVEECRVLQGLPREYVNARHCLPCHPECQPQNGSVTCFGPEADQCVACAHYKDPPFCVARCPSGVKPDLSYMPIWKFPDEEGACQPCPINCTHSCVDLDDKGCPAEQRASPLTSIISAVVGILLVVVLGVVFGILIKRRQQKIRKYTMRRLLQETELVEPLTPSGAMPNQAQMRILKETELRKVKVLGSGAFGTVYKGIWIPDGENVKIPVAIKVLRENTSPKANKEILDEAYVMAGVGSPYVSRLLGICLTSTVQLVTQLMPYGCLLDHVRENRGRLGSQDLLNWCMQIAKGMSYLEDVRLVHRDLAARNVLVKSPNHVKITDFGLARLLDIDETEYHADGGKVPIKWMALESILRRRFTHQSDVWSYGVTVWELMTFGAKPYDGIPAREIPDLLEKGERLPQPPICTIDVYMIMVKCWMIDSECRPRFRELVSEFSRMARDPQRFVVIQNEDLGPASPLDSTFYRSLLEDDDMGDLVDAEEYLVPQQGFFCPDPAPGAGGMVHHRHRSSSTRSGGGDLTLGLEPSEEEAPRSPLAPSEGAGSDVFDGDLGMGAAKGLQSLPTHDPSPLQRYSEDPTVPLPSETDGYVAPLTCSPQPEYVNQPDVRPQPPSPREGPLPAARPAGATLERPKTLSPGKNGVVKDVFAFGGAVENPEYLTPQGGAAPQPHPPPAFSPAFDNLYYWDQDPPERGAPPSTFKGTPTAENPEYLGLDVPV
SMILES,viability [1] [%],Her2 level [2],viability [3],viability [4],viability [5],differential viability (reversal) ([6]; H69AR cells + 2 uM doxorubicin),"viability [6, 16] [%]","viability [6, 17] [%]",inhibition [7],inhibition [8],growth inhibition [9],growth inhibition [10],viability increase [11],viability [12],viability [13],inhibition [14],RAM network inhibition [15]
Cn1c(Cc2ccccc2)nnc1SCC(=O)NC1CCCCC1,107,94.5% (inactive),107% (inactive),91.5% (inactive),92.5% (inactive),12.9% (inactive),79.6,92.5,-6.08% (inactive),3% (inactive),1.09% (inactive),10% (inactive),0.74% (inactive),97.4% (inactive),103% (inactive),1.4% (inactive),1.4% (inactive)
Cc1onc(-c2c(Cl)cccc2Cl)c1C(=O)NCC1CCCO1 (stereo not drawn),111,104% (inactive),111% (inactive),97.7% (inactive),111% (inactive),16% (inactive),95.2,111,-4.59% (inactive),-5.74% (inactive),6.24% (inactive),-5.78% (inactive),-1.12% (inactive),91.7% (inactive),92.9% (inactive),-1.21% (inactive),-0.45% (inactive)
CC1CCN(C(=O)Cn2cc3c(n2)CCCC3)CC1,97,116% (inactive),97% (inactive),97.1% (inactive),96.4% (inactive),-4.43% (inactive),101,96.4,6.67% (inactive),-4.5% (inactive),-7.6% (inactive),-2.46% (inactive),0.91% (inactive),100% (inactive),99.9% (inactive),0.615% (inactive),3.48% (inactive)
COc1cc(C(=O)N2c3ccccc3CC2C)cc(OC)c1OC (stereo not drawn),102,81.5% (inactive),102% (inactive),88.8% (inactive),81.8% (inactive),-9.55% (inactive),91.3,81.8,-4.59% (inactive),-3.33% (inactive),-3.11% (inactive),-16.6% (inactive),-4.64% (inactive),87.4% (inactive),83.8% (inactive),0.67% (inactive),6.34% (inactive)
O=C(NC1CCCC1)C1CCCN(S(=O)(=O)c2cccc3cccnc23)C1 (stereo not drawn),102,116% (inactive),102% (inactive),115% (inactive),98.8% (inactive),3.92% (inactive),94.8,98.8,-5.07% (inactive),4.33% (inactive),-9.46% (inactive),1.54% (inactive),-1.04% (inactive),100% (inactive),99.3% (inactive),0.7% (inactive),5.53% (inactive)
CC(C)(C)SCCNC(=O)CN1C(=O)c2ccccc2S1(=O)=O,97,92.5% (inactive),97% (inactive),101% (inactive),106% (inactive),8.94% (inactive),97.4,106,-4.67% (inactive),0.82% (inactive),-13% (inactive),-6.21% (inactive),-0.57% (inactive),103% (inactive),99.8% (inactive),1.42% (inactive),4.44% (inactive)
Cc1ccccc1OCc1nnc2n1CC(C)S2 (stereo not drawn),99,95% (inactive),99% (inactive),88.6% (inactive),92.3% (inactive),1.37% (inactive),90.9,92.3,-4.27% (inactive),-2% (inactive),3.34% (inactive),16.6% (inactive),0.12% (inactive),97.8% (inactive),95.3% (inactive),0.795% (inactive),-0.06% (inactive)
Cc1nc2ccccc2c2oc(C(=O)NCCCN3CCCC3=O)cc12,91,97.5% (inactive),91% (inactive),84.3% (inactive),91.8% (inactive),13.9% (inactive),77.9,91.8,-5.73% (inactive),-2.62% (inactive),-0.475% (inactive),-1.4% (inactive),-1.47% (inactive),94.5% (inactive),96.8% (inactive),1.9% (inactive),6.62% (inactive)
CN(C)C(=O)N1CCN(C(=O)c2ccco2)CC1,116,114% (inactive),116% (inactive),94.6% (inactive),101% (inactive),6.83% (inactive),94.6,101,2.4% (inactive),-3.83% (inactive),1.14% (inactive),8.06% (inactive),-1.78% (inactive),102% (inactive),99.5% (inactive),2.13% (inactive),0.72% (inactive)
